Hit rate of the full screen: of about 220,000 compounds, about 1,600 (0.73%) were called active. The sample holds actives, similar compounds and a random draw of the others, so the mix is not that of the screen.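 Rule for the calls: active = mean inhibition across duplicate retests at 20 µM reaching about 50% (limit read from the data); inactive = the rest, inconclusive results apart.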

This passage reports inhibition results from PubChem BioAssay AID1434 (Sanford-Burnham Center for Chemical Genomics, 2008).

In the assay the target is Runt-related transcription factor 1 (Homo sapiens) + Core-binding factor subunit beta (Homo sapiens) (UniProt Q01196+Q13951). Nature of the assay: inhibitors of RUNX1 Runt–CBFb-SMMHC binding, primary screen, biochemical, FRET, Cerulean-Runt, Venus-CBFb-SMMHC, uHTS (AID 1434).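 Note: 0% = DMSO wells and 100% = wells with excess untagged CBFb-SMMHC; inhibitors lower the FRET ratio by blocking Runt binding to CBFb-SMMHC.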 The note with it: Cerulean-Runt/Venus-CBFb-SMMHC FRET ratio 530/480, 1 h, at 20 µM, stronger effect = higher value.
Sequence of Runt-related transcription factor 1 (Homo sapiens) + Core-binding factor subunit beta (Homo sapiens) (Q01196 whole entry, looked up): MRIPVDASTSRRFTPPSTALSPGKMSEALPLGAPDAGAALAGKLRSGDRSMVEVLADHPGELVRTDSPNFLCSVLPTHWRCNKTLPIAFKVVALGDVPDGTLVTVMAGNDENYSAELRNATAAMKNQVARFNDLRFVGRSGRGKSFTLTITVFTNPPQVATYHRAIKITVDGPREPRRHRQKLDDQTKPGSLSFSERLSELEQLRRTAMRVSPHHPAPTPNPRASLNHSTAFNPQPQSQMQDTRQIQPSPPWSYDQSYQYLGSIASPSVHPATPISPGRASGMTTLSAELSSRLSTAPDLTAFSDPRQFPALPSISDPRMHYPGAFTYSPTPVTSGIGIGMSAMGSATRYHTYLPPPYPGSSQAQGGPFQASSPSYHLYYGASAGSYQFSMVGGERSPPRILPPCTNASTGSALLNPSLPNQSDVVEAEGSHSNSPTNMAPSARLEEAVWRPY
Sequence of Runt-related transcription factor 1 (Homo sapiens) + Core-binding factor subunit beta (Homo sapiens) (Q13951 whole entry, looked up): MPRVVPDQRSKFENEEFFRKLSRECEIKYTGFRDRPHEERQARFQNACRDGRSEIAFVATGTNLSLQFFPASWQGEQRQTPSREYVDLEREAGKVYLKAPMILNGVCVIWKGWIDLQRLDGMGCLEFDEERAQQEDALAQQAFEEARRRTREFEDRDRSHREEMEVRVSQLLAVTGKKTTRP

For the molecule `CCOC(=O)c1c(N)n(CCN2CCOCC2)c2nc3ccccc3nc12`, the inhibition was 69.9% (active). The inhibition (retest duplicate average) came to 73.1%. For the molecule `CC1(C)C(c2ccccc2)=NC(c2cccnc2)=[N+]1[O-]`, the inhibition is -6.5% (inactive). As to `COc1cc(Cn2c(N)c(C(=O)NCc3ccco3)c3nc4ccccc4nc32)cc(OC)c1OC`, the inhibition is 34.2% (inactive). Same read-out and setting: then `COc1cc(OC)cc(C2(C#N)CCN(C)CC2)c1`, with -1.4% (inactive); and `CCOc1cccc(=NC2CCCCC2)c2c(C)[nH]c(C)c12`, with -11% (inactive).

On to `CCOC(=O)c1c(N)n(Cc2ccccc2)c2nc3ccccc3nc12`, for which the inhibition was 97.2% (active). Also, the inhibition (retest duplicate average) is 128%. As to `C/C=C/CC1(CC)C(=O)NC(=S)NC1=O`, the inhibition is -3.2% (inactive). `CCOC(=O)C1(CCc2ccccc2)CCN(Cc2ccco2)CC1`: the inhibition was -5.4% (inactive). In the case of `CC/C(=N\NC(=O)c1ccccc1O)c1c(O)n(Cc2ccccc2)c(=O)[nH]c1=O`, the inhibition was -0.6% (inactive). On the same count and under the same terms, the figure for `O=C(OCCN1CCOCC1)C1(c2ccccc2)CCCC1` is -5.6% (inactive).
